From PubChem BioAssay AID1159580 (chemical genetic matrix, 2015)
Hit rate of the full screen: of about 5,500 compounds, about 2,000 (36%) were called active. About 18% were inconclusive and are not listed. Some of the results follow. A number with no mark means an inactive call. Cut-off read from the data, not from the text of the source: active = normalized growth mostly below about 0.91 (no sharp cut-off); inconclusive = no clear call, values can overlap the other calls; inactive = mostly above about 0.92.

Assay: chemical genetic growth profiling, strain panel (AID 1159580);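 note: tested at 20 µM; growth read once vehicle control cultures reached saturation at 30 °C; 1 = growth at the plate median or of vehicle wells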
Conditions: S. cerevisiae deletion strains, growth OD

## CC(=O)Oc1ccc(O)cc1
Locus YAL013W, strain DEP1, stronger effect = lower value
  normalized growth: 0.942
Locus YAL021C, strain ccr4, stronger effect = lower value
  normalized growth: 1.03
Locus YAL026C, strain drs2, stronger effect = lower value
  normalized growth: 0.953
Locus YAL030W, strain snc1, stronger effect = lower value
  normalized growth: 0.994
Locus YBL061C, strain skt5, stronger effect = lower value
  normalized growth: 0.977
Locus YBR009C, strain hhf1, stronger effect = lower value
  normalized growth: 0.963
Locus YBR021W, strain FUR4, stronger effect = lower value
  normalized growth: 0.796 (active)
Locus YBR023C, strain chs3, stronger effect = lower value
  normalized growth: 0.982
Locus YBR171W, strain sec66, stronger effect = lower value
  normalized growth: 0.974
Locus YBR229C, strain ROT2, stronger effect = lower value
  normalized growth: 1.02
Locus YBR231C, strain swc5, stronger effect = lower value
  normalized growth: 0.971
Locus YBR279W, strain paf1, stronger effect = lower value
  normalized growth: 0.986
Locus YCL011C, strain gbp2, stronger effect = lower value
  normalized growth: 0.989
Locus YCL016C, strain dcc1, stronger effect = lower value
  normalized growth: 0.999
Locus YCL029C, strain bik1, stronger effect = lower value
  normalized growth: 1.03
Locus YCL061C, strain MRC1, stronger effect = lower value
  normalized growth: 0.993
Locus YCL069W, strain vba3, stronger effect = lower value
  normalized growth: 0.987
Locus YCR088W, strain abp1, stronger effect = lower value
  normalized growth: 0.995
Locus YDL005C, strain med2, stronger effect = lower value
  normalized growth: 0.978
Locus YDL035C, strain GPR1, stronger effect = lower value
  normalized growth: 0.922
Locus YDL040C, strain nat1, stronger effect = lower value
  normalized growth: 0.994
Locus YDL074C, strain BRE1, stronger effect = lower value
  normalized growth: 1
Locus YDL101C, strain DUN1, stronger effect = lower value
  normalized growth: 1
Locus YDL134C, strain PPH21, stronger effect = lower value
  normalized growth: 0.89
Locus YDL185W, strain tfp1, stronger effect = lower value
  normalized growth: 1.03
Locus YDL192W, strain arf1, stronger effect = lower value
  normalized growth: 1.02
Locus YDR001C, strain nth1, stronger effect = lower value
  normalized growth: 0.987
Locus YDR069C, strain doa4, stronger effect = lower value
  normalized growth: 1.02
Locus YDR101C, strain arx1, stronger effect = lower value
  normalized growth: 1.02
Locus YDR137W, strain rgp1, stronger effect = lower value
  normalized growth: 0.936
Locus YDR150W, strain NUM1, stronger effect = lower value
  normalized growth: 0.999
Locus YDR159W, strain sac3, stronger effect = lower value
  normalized growth: 0.967
Locus YDR162C, strain NBP2, stronger effect = lower value
  normalized growth: 0.916
Locus YDR195W, strain ref2
  normalized growth: 0.997
Locus YDR297W, strain sur2, stronger effect = lower value
  normalized growth: 0.987
Locus YDR318W, strain mcm21, stronger effect = lower value
  normalized growth: 1
Locus YDR334W, strain swr1, stronger effect = lower value
  normalized growth: 0.986
Locus YDR335W, strain msn5, stronger effect = lower value
  normalized growth: 0.995
Locus YDR388W, stronger effect = lower value
  normalized growth: 1.02
Locus YDR392W, strain spt3, stronger effect = lower value
  normalized growth: 0.844
Locus YDR502C, strain sam2, stronger effect = lower value
  normalized growth: 1.02
Locus YEL003W, strain gim4, stronger effect = lower value
  normalized growth: 0.986
Locus YEL037C, strain rad23, stronger effect = lower value
  normalized growth: 0.987
Locus YEL061C, strain CIN8 (second series), stronger effect = lower value
  normalized growth: 0.98
Locus YEL061C, strain CIN8, stronger effect = lower value
  normalized growth: 1
Locus YER015W, strain faa2, stronger effect = lower value
  normalized growth: 0.992
Locus YER016W, strain bim1, stronger effect = lower value
  normalized growth: 1.01
Locus YER110C, stronger effect = lower value
  normalized growth: 1.04
Locus YER111C, strain swi4, stronger effect = lower value
  normalized growth: 0.969
Locus YER155C, strain BEM2 (second series), stronger effect = lower value
  normalized growth: 0.959
Locus YER155C, strain BEM2, stronger effect = lower value
  normalized growth: 1.01
Locus YER167W, strain BCK2, stronger effect = lower value
  normalized growth: 0.976
Locus YFR010W, strain ubp6, stronger effect = lower value
  normalized growth: 0.969
Locus YGL078C, strain dbp3, stronger effect = lower value
  normalized growth: 1.02
Locus YGL086W, strain mad1, stronger effect = lower value
  normalized growth: 0.984
Locus YGL167C, strain pmr1, stronger effect = lower value
  normalized growth: 0.988
Locus YGL173C, strain kem1, stronger effect = lower value
  normalized growth: 0.975
Locus YGL227W, strain vid30, stronger effect = lower value
  normalized growth: 0.983
Locus YGL240W, strain doc1, stronger effect = lower value
  normalized growth: 0.926
Locus YGL248W, strain PDE1, stronger effect = lower value
  normalized growth: 0.923
Locus YGL253W, strain hxk2, stronger effect = lower value
  normalized growth: 0.973
Locus YGR135W, strain pre9, stronger effect = lower value
  normalized growth: 0.99
Locus YGR229C, strain SMI1, stronger effect = lower value
  normalized growth: 0.572 (active)
Locus YGR252W, strain gcn5, stronger effect = lower value
  normalized growth: 0.87
Locus YHR013C, strain ard1, stronger effect = lower value
  normalized growth: 0.975
Locus YHR027C, strain rpn1, stronger effect = lower value
  normalized growth: 0.987
Locus YHR030C, strain SLT2, stronger effect = lower value
  normalized growth: 0.994
Locus YHR079C, strain IRE1 (second series), stronger effect = lower value
  normalized growth: 1.02
Locus YHR094C, strain hxt1, stronger effect = lower value
  normalized growth: 1.02
Locus YHR129C, strain ARP1, stronger effect = lower value
  normalized growth: 0.994
Locus YHR142W, strain chs7, stronger effect = lower value
  normalized growth: 0.996
Locus YHR200W, strain rpn10, stronger effect = lower value
  normalized growth: 1.03
Locus YIL066C, strain RNR3, stronger effect = lower value
  normalized growth: 0.852 (active)
Locus YIL073C, strain SPO22, stronger effect = lower value
  normalized growth: 0.89
Locus YIL125W, strain kgd1, stronger effect = lower value
  normalized growth: 1.02
Locus YIR030C, strain dcg1, stronger effect = lower value
  normalized growth: 1.04
Locus YJL092W, strain hpr5, stronger effect = lower value
  normalized growth: 0.983
Locus YJL095W, strain BCK1 (second series), stronger effect = lower value
  normalized growth: 0.996
Locus YJL095W, strain BCK1, stronger effect = lower value
  normalized growth: 0.976
Locus YJL115W, strain asf1, stronger effect = lower value
  normalized growth: 0.988
Locus YJL129C, strain trk1, stronger effect = lower value
  normalized growth: 1.01
Locus YJL134W, strain LCB3, stronger effect = lower value
  normalized growth: 1.03
Locus YJL154C, strain vps35, stronger effect = lower value
  normalized growth: 0.985
Locus YJL164C, strain tpk1, stronger effect = lower value
  normalized growth: 0.975
Locus YJL166W, strain qcr8, stronger effect = lower value
  normalized growth: 0.978
Locus YJL168C, strain set2, stronger effect = lower value
  normalized growth: 1.02
Locus YJL187C, strain SWE1 (second series), stronger effect = lower value
  normalized growth: 0.997
